These results are taken from ChEMBL document CHEMBL1961873, “Compounds: GSK PKIS; Assays: Nanosyn kinase panel” (2012).

As a reminder, the inhibition is the relative decrease from the control value, in per cent.

The target in assay [1] is Tyrosine-protein kinase Fer (Homo sapiens) (UniProt P16591). The settings on record: at 1 µM.
In assay [2] the target is Tyrosine-protein kinase Fes/Fps (Homo sapiens) (UniProt P07332). The note with it: at 0.1 µM.
Assay [3] shares this target. The settings on record: at 1 µM.
Assay [4] addresses Fibroblast growth factor receptor 1 (Homo sapiens) (UniProt P11362). The note with it: at 0.1 µM.
Assay [5] shares this target. The note with it: at 1 µM.
Assay [6] deals with Fibroblast growth factor receptor 2 (Homo sapiens) (UniProt P21802). The settings on record: at 0.1 µM.
Assay [7] has the same target. The settings on record: at 1 µM.
The target in assay [8] is Fibroblast growth factor receptor 3 (Homo sapiens) (UniProt P22607). The settings on record: at 0.1 µM.
Assay [9] has the same target. The settings on record: at 1 µM.
For assay [10], the target named is Fibroblast growth factor receptor 4 (Homo sapiens) (UniProt P22455). The note with it: at 0.1 µM.
Assay [11] has the same target. The note with it: at 1 µM.
Assay [12] deals with Tyrosine-protein kinase Fgr (Homo sapiens) (UniProt P09769). The note with it: at 0.1 µM.
Assay [13] shares this target. The settings on record: at 1 µM.
Assay [14] addresses Vascular endothelial growth factor receptor 1 (Homo sapiens) (UniProt P17948). The settings on record: at 0.1 µM.
For assay [15] the target is unchanged. The note with it: at 1 µM.
Assay [16] deals with Receptor-type tyrosine-protein kinase FLT3 (Homo sapiens) (UniProt P36888). The settings on record: at 0.1 µM.
For assay [17] the target is unchanged. The settings on record: at 1 µM.
The subject of assay [18] is T1, Receptor-type tyrosine-protein kinase FLT3 (Homo sapiens), P36888 [D835Y].
T1 sequence (whole entry): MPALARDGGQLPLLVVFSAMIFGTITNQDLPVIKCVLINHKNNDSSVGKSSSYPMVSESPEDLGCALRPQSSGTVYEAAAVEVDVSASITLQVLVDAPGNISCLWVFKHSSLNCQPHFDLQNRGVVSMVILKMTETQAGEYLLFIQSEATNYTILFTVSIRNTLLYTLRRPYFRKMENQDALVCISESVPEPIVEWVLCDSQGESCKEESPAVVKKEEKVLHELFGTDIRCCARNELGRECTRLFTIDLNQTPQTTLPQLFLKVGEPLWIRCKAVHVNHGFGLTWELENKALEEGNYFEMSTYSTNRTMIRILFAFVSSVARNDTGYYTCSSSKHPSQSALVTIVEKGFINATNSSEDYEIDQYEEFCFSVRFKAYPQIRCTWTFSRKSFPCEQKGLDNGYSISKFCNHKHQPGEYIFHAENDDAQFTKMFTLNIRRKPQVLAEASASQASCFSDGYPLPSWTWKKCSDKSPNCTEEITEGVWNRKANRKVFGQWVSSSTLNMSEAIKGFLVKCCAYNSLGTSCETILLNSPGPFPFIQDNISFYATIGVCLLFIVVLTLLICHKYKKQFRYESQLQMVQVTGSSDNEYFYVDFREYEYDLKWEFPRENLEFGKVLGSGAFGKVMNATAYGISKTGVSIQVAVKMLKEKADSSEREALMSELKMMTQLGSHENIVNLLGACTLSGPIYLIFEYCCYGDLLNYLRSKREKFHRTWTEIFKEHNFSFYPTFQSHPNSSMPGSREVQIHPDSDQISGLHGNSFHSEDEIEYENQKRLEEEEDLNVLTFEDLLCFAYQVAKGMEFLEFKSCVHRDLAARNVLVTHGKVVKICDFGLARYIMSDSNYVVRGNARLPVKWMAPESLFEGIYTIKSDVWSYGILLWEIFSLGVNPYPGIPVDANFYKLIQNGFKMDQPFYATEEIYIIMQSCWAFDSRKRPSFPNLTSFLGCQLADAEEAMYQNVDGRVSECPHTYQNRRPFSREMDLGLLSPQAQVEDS
The settings on record: at 0.1 µM.

Assay [19] concerns the target Non-receptor tyrosine-protein kinase TYK2 (Homo sapiens) (UniProt P29597). The settings on record: at 1 µM.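 Also: values are mean percent inhibition of TYK2 kinase.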
Assay [20] has as its target T2, Tyrosine-protein kinase receptor TYRO3 (Homo sapiens) (UniProt Q06418).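 Also: reported percentages are averaged inhibition values of TYRO3 kinase activity.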
T2 sequence (whole entry): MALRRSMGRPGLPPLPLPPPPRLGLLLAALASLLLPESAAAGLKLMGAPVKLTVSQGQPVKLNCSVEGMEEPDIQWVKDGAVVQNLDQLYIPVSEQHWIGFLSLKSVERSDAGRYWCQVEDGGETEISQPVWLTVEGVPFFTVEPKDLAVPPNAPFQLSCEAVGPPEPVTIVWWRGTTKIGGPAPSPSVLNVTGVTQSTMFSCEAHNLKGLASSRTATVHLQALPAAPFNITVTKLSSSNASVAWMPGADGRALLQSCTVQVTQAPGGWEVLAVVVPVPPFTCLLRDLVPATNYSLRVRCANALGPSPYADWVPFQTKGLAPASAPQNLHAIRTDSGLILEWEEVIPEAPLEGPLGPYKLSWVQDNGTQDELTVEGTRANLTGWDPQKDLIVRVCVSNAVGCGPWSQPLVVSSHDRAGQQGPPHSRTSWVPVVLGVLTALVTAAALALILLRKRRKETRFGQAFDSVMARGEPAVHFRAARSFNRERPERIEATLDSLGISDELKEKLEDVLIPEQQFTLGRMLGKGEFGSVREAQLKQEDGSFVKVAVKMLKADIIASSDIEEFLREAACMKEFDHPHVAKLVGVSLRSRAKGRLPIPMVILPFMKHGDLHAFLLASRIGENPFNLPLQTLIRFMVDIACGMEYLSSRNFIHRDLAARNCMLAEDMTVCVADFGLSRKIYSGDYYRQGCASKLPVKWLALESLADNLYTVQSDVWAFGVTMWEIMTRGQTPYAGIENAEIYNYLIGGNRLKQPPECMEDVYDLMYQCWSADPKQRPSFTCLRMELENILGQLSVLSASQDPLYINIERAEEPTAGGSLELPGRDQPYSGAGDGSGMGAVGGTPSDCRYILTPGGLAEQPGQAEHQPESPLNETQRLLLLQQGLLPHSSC
The note with it: at 0.1 µM.

Tyrosine-protein kinase Fer (Homo sapiens), sequence (P16591 whole entry, looked up): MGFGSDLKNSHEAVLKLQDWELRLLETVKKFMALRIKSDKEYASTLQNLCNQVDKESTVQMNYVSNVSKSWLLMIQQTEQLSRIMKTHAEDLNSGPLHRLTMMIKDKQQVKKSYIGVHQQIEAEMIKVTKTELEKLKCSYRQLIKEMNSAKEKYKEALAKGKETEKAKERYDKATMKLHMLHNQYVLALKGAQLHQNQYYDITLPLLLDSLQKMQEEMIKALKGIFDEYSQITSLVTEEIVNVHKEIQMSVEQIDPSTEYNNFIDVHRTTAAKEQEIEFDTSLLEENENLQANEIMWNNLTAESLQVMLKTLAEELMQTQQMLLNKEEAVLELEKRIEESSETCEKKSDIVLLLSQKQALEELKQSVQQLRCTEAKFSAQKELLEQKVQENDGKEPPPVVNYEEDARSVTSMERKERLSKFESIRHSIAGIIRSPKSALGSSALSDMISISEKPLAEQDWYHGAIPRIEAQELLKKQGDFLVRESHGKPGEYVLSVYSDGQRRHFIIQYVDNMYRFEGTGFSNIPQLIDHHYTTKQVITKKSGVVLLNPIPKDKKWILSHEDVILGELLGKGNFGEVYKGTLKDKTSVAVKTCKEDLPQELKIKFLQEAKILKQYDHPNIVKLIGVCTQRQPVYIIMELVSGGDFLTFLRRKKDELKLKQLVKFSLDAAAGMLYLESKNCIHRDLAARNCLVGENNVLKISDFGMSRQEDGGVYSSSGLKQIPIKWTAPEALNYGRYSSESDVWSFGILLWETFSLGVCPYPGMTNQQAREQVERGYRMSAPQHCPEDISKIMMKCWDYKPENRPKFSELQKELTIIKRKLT
Tyrosine-protein kinase Fgr (Homo sapiens), sequence (P09769 2-529 limits assumed): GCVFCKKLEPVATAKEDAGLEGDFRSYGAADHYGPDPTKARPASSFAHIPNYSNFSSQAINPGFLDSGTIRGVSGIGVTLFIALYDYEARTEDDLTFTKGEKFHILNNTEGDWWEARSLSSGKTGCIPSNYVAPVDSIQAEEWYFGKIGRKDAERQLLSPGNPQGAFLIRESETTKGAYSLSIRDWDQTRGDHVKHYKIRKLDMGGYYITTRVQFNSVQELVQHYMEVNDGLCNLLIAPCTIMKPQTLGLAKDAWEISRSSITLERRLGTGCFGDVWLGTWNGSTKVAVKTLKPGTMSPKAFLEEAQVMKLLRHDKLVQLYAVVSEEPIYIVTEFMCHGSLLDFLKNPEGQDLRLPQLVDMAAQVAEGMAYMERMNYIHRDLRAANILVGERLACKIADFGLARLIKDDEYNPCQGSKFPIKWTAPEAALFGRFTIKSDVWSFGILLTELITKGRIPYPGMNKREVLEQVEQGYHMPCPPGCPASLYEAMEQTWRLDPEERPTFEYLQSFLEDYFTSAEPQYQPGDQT
Fibroblast growth factor receptor 3 (Homo sapiens), sequence (P22607 23-806 limits assumed): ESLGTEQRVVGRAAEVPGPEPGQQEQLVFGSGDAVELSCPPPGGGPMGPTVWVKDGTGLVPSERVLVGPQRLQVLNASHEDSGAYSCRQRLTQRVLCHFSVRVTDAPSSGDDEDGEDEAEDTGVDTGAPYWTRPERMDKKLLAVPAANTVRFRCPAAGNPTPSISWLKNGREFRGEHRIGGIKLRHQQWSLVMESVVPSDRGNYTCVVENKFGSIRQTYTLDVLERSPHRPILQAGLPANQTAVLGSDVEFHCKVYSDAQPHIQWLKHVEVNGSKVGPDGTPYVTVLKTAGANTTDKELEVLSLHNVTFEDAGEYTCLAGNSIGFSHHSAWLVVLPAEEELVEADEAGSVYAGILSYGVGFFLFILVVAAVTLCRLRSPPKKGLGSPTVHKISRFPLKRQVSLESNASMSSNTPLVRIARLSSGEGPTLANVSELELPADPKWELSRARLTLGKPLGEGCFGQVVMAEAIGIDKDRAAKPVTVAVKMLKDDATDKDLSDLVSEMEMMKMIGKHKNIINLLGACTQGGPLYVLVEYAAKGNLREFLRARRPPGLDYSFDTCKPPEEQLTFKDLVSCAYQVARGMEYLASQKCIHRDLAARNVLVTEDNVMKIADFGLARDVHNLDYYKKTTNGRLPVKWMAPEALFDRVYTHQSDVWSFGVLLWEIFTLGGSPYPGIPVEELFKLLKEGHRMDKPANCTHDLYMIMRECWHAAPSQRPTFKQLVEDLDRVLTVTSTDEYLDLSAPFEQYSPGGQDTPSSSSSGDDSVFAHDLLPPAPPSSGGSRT
Fibroblast growth factor receptor 4 (Homo sapiens), sequence (P22455 22-802 limits assumed): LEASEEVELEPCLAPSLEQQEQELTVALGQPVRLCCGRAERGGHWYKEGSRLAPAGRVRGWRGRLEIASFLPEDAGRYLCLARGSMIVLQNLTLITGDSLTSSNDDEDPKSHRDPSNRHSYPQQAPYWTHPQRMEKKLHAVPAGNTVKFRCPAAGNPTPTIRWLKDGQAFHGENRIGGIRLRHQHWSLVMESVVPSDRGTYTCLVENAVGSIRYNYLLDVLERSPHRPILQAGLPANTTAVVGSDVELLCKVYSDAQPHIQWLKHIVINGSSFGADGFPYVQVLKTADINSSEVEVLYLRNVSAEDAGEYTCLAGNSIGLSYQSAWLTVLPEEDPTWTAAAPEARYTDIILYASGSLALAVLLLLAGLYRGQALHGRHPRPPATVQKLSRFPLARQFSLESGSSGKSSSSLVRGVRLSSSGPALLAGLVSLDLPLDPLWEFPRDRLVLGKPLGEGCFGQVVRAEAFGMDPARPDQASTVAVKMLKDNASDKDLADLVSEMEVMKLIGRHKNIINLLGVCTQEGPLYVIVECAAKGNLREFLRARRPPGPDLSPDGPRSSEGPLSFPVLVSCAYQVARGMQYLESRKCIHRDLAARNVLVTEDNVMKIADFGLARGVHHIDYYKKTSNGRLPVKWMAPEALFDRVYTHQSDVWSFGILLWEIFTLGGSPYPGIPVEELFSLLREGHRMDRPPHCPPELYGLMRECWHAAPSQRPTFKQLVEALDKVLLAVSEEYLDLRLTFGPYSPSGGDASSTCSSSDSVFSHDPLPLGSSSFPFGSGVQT
Non-receptor tyrosine-protein kinase TYK2 (Homo sapiens), sequence (P29597 whole entry): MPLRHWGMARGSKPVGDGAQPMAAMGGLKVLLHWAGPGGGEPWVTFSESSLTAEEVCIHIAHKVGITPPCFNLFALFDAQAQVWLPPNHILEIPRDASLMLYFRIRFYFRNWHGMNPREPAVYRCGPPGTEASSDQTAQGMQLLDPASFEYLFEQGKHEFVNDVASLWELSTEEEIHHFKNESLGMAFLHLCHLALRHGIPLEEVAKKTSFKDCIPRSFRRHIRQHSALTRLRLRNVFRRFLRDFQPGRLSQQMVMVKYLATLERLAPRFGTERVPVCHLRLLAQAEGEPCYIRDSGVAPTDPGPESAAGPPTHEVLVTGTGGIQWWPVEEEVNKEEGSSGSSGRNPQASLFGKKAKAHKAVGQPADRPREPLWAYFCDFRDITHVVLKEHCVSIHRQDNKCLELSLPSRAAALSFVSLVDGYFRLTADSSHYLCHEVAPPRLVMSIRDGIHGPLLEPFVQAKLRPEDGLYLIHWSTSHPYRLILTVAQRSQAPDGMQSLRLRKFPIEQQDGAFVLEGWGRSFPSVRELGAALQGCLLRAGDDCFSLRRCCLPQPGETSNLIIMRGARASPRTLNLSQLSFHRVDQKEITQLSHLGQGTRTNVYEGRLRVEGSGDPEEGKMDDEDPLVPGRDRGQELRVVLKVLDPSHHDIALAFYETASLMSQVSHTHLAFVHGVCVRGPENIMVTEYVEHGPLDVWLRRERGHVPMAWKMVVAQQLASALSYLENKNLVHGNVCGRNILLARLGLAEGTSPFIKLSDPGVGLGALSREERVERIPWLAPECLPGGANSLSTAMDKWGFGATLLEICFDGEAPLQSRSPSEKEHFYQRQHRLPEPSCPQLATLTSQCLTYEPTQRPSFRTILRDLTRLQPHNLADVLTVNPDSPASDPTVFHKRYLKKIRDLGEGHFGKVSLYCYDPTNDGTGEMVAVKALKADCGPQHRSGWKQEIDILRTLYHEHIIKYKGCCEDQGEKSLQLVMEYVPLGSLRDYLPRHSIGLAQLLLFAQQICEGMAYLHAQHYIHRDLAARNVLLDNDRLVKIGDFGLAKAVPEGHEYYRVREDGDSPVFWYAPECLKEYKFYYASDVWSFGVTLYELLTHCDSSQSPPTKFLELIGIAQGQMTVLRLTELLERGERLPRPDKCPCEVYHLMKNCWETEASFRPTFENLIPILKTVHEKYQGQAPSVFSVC
Fibroblast growth factor receptor 2 (Homo sapiens), sequence (P21802 22-821 limits assumed): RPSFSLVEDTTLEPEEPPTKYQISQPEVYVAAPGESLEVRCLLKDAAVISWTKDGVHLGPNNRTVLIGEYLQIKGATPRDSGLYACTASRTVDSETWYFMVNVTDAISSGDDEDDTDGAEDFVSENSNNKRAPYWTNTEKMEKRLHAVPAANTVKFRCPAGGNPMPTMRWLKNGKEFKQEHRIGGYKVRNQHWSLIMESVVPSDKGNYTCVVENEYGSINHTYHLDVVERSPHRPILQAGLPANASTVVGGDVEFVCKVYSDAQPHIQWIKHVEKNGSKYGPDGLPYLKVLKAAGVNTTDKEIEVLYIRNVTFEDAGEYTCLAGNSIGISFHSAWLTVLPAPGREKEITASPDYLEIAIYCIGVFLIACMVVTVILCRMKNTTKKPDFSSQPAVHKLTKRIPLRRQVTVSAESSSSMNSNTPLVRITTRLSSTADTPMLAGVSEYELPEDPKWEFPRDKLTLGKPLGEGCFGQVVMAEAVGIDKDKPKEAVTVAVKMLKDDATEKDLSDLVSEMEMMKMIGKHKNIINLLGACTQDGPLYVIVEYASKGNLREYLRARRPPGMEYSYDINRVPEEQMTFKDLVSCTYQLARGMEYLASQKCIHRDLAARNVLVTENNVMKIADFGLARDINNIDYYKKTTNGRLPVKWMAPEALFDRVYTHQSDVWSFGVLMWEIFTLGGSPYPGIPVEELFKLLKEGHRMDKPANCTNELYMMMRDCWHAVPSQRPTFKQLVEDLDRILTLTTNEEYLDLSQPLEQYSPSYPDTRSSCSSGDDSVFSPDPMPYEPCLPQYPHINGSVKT

As for `CCCN1CCCC(c2ccc(Nc3nc(Nc4cc(F)ccc4C(N)=O)c4cc[nH]c4n3)c(OC)c2)C1` (stereo not given), the inhibition in [1] is 84.4%; in assay [2], 61.4%; in assay [3], 81.3%; in assay [4], 3.11%; in assay [5], 3.44%; in assay [6], 4.31%. In addition, the inhibition in [7] came to 5.74%; in assay [8], 5.86%; in assay [9] it was 4.56%; in assay [10], 0.72%; in assay [11], 12.2%; in assay [12] it was 4.94%. The inhibition in [13] came out at 7.28%; in [14] it was 2.54%; in [15], 0.66%; in assay [16], 3.86%; in assay [17], 13.1%; in assay [18], 5.98%. Also, the inhibition in assay [19] is -3.62%; in assay [20], 4.74%.

With `COc1cccc(-n2ncc3c(N/N=C/c4ccc(C)cc4)ncnc32)c1`, the inhibition in assay [1] was found to be 17.5%; in assay [2], 5.32%; in [3] it was 10.3%; in assay [4] it was 4.11%; in assay [5] it was 17.7%; in assay [6], 9.23%. The inhibition in [7] came to 7.12%; in [8] it was 9.56%; in [9], 6.72%; in assay [10], 4.16%; in assay [11], 1.93%; in assay [12], 3.81%. In addition, the inhibition was 18.9% in [13]; -0.93% in assay [14]; 0.15% in [15]; 0.84% in assay [16]; 5.84% in assay [17]; 2.71% in assay [18]. Further, the results for the inhibition in assay [19] and in assay [20] were -1.47% and 1.83%, respectively.

As to `COC(=O)Nc1nc2cc(Oc3ccc(NC(=O)Nc4cccc(Br)c4)cc3)ccc2[nH]1`, the inhibition was determined as 4.33% in assay [1]; 1.77% in [2]; 2.25% in assay [3]; 3.32% in assay [4]; 0.5% in assay [5]; 1.09% in [6]. In addition, the inhibition is 3.33% in assay [7]; 4.36% in [8]; 2.66% in [9]; -1.88% in assay [10]; 2.05% in assay [11]; 4.68% in assay [12]. The inhibition in assay [13] is 2.98%; in assay [14], 33%; in assay [15] it was 53.7%; in assay [16], 32.8%; in assay [17], 56.7%; in assay [18], -2.2%. Moreover, the values for the inhibition in assay [19] and in assay [20] were 0.6% and 6.92%, respectively.

Consider `c1ccc(Cc2nc3ccc(Nc4ncnc5ccccc45)cc3[nH]2)cc1`, for which the inhibition in assay [1] was 6.1%; in assay [2], 1.75%; in assay [3], 3.02%; in [4], 2.15%; in [5], 1.67%; in assay [6], 5.23%. Also, the inhibition in assay [7] was 7.58%; in assay [8], 4.51%; in assay [9], 5.34%; in assay [10] it was -1.72%; in assay [11], -0.04%; in assay [12] it was 5.51%. Moreover, the inhibition stood at 18.2% in assay [13]; 0.86% in [14]; 4.39% in [15]; 0.83% in assay [16]; 3.55% in assay [17]; 4.82% in [18]. Besides, the inhibition in assay [19] is -0.14%; in assay [20], 1.48%.

`Cc1ccc2c(-c3ccnc(Nc4cccc(C(F)(F)F)c4)n3)c(-c3ccccc3)nn2n1`: the inhibition in [1] came out at 43.3%; in assay [2], 3.67%; in assay [3], 5.17%; in assay [4] it was 5.59%; in [5], 8.78%; in [6], 6.45%. The inhibition was found to be 9.52% in [7]; 7.84% in [8]; 6.97% in assay [9]; 2.15% in assay [10]; 0.17% in assay [11]; 36.8% in assay [12]. Further, the inhibition in [13] stood at 71%; in assay [14], 2.37%; in [15], 21.2%; in [16], 1.89%; in assay [17], 10.2%; in assay [18], 3.67%. Moreover, the inhibition in assay [19] is -1.51%; in [20], 2.7%.
